Screen size: about 330,000 compounds; about 590 (0.18%) were called active. The sample holds actives, similar compounds and a random draw of the others, so the mix is not that of the screen.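 The calls were made as follows: active = superoxide response under a set limit, about three screen SD below normal (cut at about 65% in these data); inactive = the rest.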

The values that follow come from PubChem BioAssay AID2690 (NMMLSC, 2010).

A short description of the test: reduction of superoxide in aged yeast, primary screen, HTS (AID 2690).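 Also: yeast aged for seven days with compound at 30 °C before DHE staining; 100% = average MFI of all compound-treated wells on the plate with controls excluded.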 The note with it: S. cerevisiae aged cells, superoxide DHE fluorescence; at 10 µM; stronger effect = lower value.
For the compound `Nc1nnn(CC(=O)N/N=C/c2ccccc2)n1`, the superoxide response (% of plate mean) was 65% (active).
Regarding `CC1(C(=O)NCCc2c[nH]c3ccccc23)C=CC2(CCCCC2)N1C(=O)c1ccccc1` (stereo not drawn), the superoxide response (% of plate mean) is 93.9% (inactive).
The figure for `CCc1ccc(-c2nc(SCC(=O)NC3CCCC3)n[nH]2)cc1` is 109% (inactive); for `Cc1cccc2c1cnn2C(=O)CCC(=O)NC1CCCCC1` it is 82.7% (inactive); for `COc1ccc(C(CCNCc2ccccc2F)c2ccc(F)cc2)cc1` (stereo not drawn) it is 97% (inactive).
The figure for `CC(C)(C)NC(=O)COc1ccc(CNc2ccc3[nH]c(=O)[nH]c3c2)cc1` is 60.8% (active).
With `COc1cc(-c2c(-c3ccc4c(c3)OCO4)noc2C)ccc1F`, the superoxide response (% of plate mean) was 94.1% (inactive).
As to `CCn1cc(C(=O)NCCO)c(=O)c2cc(F)c(N3CCN(C)CC3)cc21`, the superoxide response (% of plate mean) was 99.8% (inactive).
The figure for `C=C(C)CNC(=O)c1ccc(OC2CCN(C(=O)COC)CC2)cc1` is 103% (inactive); for `COc1ccc(OCCCC(=O)OC(C)C(=O)Nc2ccccc2[N+](=O)[O-])cc1` (stereo not drawn) it is 95.2% (inactive).
Take `COc1cc(CO)ccc1OCC(=O)Nc1cccc2ccccc12`: the superoxide response (% of plate mean) is 99.9% (inactive).
For the compound `COc1ccc(C2=Nc3cc(C)ccc3OC2)cc1`, the superoxide response (% of plate mean) was 99.1% (inactive).
The figure for `COc1cc(N2C(=O)c3ccccc3C2=O)c(Cl)cc1C(=O)OCC(=O)N1CCOCC1` is 106% (inactive).
On to `Cc1ccccc1N1CCN(C2CCCN(C(=O)c3cn4c(C)cccc4n3)C2)CC1` (stereo not drawn), for which the superoxide response (% of plate mean) is 98.9% (inactive).
The figure for `CC(=O)NC1=NN(C(C)=O)C(C)(CCS(=O)(=O)c2ccc(Cl)c(Cl)c2)S1` (stereo not drawn) is 63.7% (active); for `Cc1cc(F)ccc1S(=O)(=O)Nc1ncnc2scc(-c3ccc(F)cc3)c12` it is 103% (inactive).
Turning to `O=C(CSCc1ccccc1)Nc1ccccc1`, the superoxide response (% of plate mean) is 42.6% (active).
Then `COc1cc(NC(=O)C2=C(C)OCCS2)c(Cl)cc1C(=O)NCCN1CCN(C)CC1`, with 99.2% (inactive); and `C=CCn1c(SCc2ccccc2)nc2c1c(=O)[nH]c(=O)n2C`, with 102% (inactive); and `COC(=O)c1ccc(NC(=S)Nc2cccc(C)n2)cc1`, with 105% (inactive).
In the case of `CN=C(Nc1cccc(S(=O)(=O)N2CCOCC2)c1)c1ccccc1`, the superoxide response (% of plate mean) is 96.6% (inactive).
On to `CN(C)c1ccc(C=NCCc2ccc(S(N)(=O)=O)cc2)cc1`, for which the superoxide response (% of plate mean) was 82.2% (inactive).
Then `O=C(NCCCNC(=O)NC1CCCCC1)NC1CCCCC1`, with 106% (inactive); and `O=C(Nc1ccccc1C(=O)N1CCCCCC1)c1ccccc1Cl`, with 106% (inactive); and `CC(=O)C[C@@H](O)CC(=O)[C@H]1OC(=O)CCCCCCc2ccccc21`, with 62.5% (active).
The figure for `CC1(C)CC[C@@]2(C(=O)O)C(C1)C1=CCC3[C@@]4(C)CC[C@H](O)C(C)(C)C4CC[C@@]3(C)[C@]1(C)C[C@H]2O` (stereo partly drawn) is 88% (inactive); for `OC(c1nc2ccc(F)cc2[nH]1)C(O)c1nc2ccc(F)cc2[nH]1` (stereo not drawn) it is 103% (inactive).
On to `Cn1c(Nc2ccccc2)cc(=O)n(C)c1=O`, for which the superoxide response (% of plate mean) was 33.4% (active).
Regarding `COc1cccc(NC(=O)[C@H](Cc2c[nH]c3ccccc23)NC(=O)[C@@H]2Cc3ccccc3CN2)c1`, the superoxide response (% of plate mean) is 113% (inactive).
Then `Cc1ccc(C(=O)O)cc1-c1ccc(/C=C2\SC(=O)N(CC(=O)Nc3ccc4c(c3)OCO4)C2=O)o1`, with 114% (inactive); and `CCCC1NC(=S)NC(C)=C1C(C)=O` (stereo not drawn), with 92.8% (inactive).
As for `COc1cccc(NC(=O)Cn2c3ccc(F)cc3c3nc4n(c(=O)c32)CCS4)c1`, the superoxide response (% of plate mean) is 82.6% (inactive).
For the compound `O=C(CCc1ccccc1)Nc1ccc(NC(=O)C2CCCCC2)nc1`, the superoxide response (% of plate mean) was 91.3% (inactive).
The figure for `CCn1c2ccccc2c2cc(CC(N)=O)ccc21` is 105% (inactive); for `O=C(NC1CCC(O)CC1)c1ccc(S(=O)(=O)NCc2ccco2)cc1` (stereo not drawn) it is 102% (inactive); for `O=C(COc1ccc([N+](=O)[O-])cc1Cl)Nc1ccc2[nH]c(=O)[nH]c2c1` it is 111% (inactive).
Take `CCCC(C(=O)NCc1ccco1)N(C(=O)CNS(=O)(=O)c1ccccc1)C1CCCC1` (stereo not drawn): the superoxide response (% of plate mean) is 101% (inactive).
For the compound `CSc1sc(C(=O)NNC(=O)c2ccc(Cl)cc2)c2c1C=CCC2`, the superoxide response (% of plate mean) was 61.9% (active).
Regarding `O=C(Nc1cccc(Cl)c1Cl)c1ccccc1NC(=O)C1CC=CCC1C(=O)O` (stereo not drawn), the superoxide response (% of plate mean) is 64.3% (active).
`OCCC1CN(Cc2cnc(-c3ccccc3)s2)CCN1CCc1ccccc1` (stereo not drawn): the superoxide response (% of plate mean) is 88.7% (inactive).
With `NC(=S)Nc1c(Cl)cccc1Cl`, the superoxide response (% of plate mean) was 46.6% (active).
Then `CC(=O)C[C@H](O)CC(=O)[C@@H]1OC(=O)[C@@H](C)C/C=C\Cc2ccccc21`, with 89.8% (inactive); and `C#CCO[C@@H]1C[C@H](n2cnc3c(=O)[nH]c(NC(=O)C(C)C)nc32)O[C@@H]1CO`, with 101% (inactive); and `Cn1c(CSCC(=O)Nc2ccccc2)nnc1SCc1ccccc1`, with 118% (inactive).
Turning to `COC(=O)c1ccc(S(=O)(=O)c2ccc(C(=O)OC)s2)s1`, the superoxide response (% of plate mean) was 101% (inactive).
Consider `Cc1cc2oc(C(=O)Nc3c(C)n(C)n(-c4ccccc4)c3=O)c(C)c2cc1Cl`, for which the superoxide response (% of plate mean) is 43% (active).
The figure for `CCc1noc(C)c1C(=O)Oc1ccc(N(C)S(=O)(=O)c2ccc(C)c(C)c2)cc1` is 103% (inactive); for `COc1ccc(/C=C(/CC(=O)Nc2ccc(C)cc2)c2nc3ccccc3s2)cc1` it is 97.7% (inactive).
